According to PubChem BioAssay (NCI):
Compounds without any hit were thinned out: in the full panel of roughly 83,000, 20% have a hit.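 Note: values are percent growth. 100 is the growth of untreated cells, values between 100 and 0 indicate rising inhibition; between -100 and 0 indicates cell death.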 Calls of active or inactive are those of the source. Rule for the calls: active = growth percent below 10; inactive = the rest.

What follows are compounds tested on HS 578T breast (assay: NCI-60 one-dose screen, 48 h (100 = growth as untreated, 0 = no growth, -100 = all killed)). Settings: 10 µM unless noted.
For O=C(/C=C/c1cccc(F)c1)c1cccc(OCCCCOc2cccc(C(=O)/C=C/c3cccc(F)c3)c2)c1, the growth was 99.3% (inactive).
For O=S(=O)(NCCCNc1nccc(-c2[nH]c(-c3ccccc3)nc2-c2ccc(F)c(O)c2)n1)c1ccc(C(F)(F)F)cc1, the growth was 48.9% (inactive).
In the case of O=C(CCCCCCNC(=O)C(O)(O)C(F)(F)F)Nc1ncc(-c2ccccc2)s1, the growth is reported as 0.452% (active).
In the case of CN(C)c1ccc(/C=N/Nc2nc(N/N=C/c3ccc(N(C)C)cc3)nc(N3CCCCC3)n2)cc1, the growth is reported as 106% (inactive).
With NC1[C@H]2CN(c3cnc(C(=O)Nc4cc(F)cc5cccnc45)cn3)C[C@@H]12 (some centres undefined) the growth was 77.2% (inactive).
For Clc1cccc(/C=N/Nc2nc(N/N=C/c3cccc(Cl)c3)nc(N3CCCCC3)n2)c1, the growth was 105% (inactive).
For CC(Nc1ncnc2ccc(-c3cnc4cnccn34)cc12)c1ccccc1 (centres undefined), the growth was 63.1% (inactive).
CN1CCN(c2ccc(Nc3nc(NCCNC(=O)c4ccccc4)c4sccc4n3)cc2)CC1 was tested, and the growth was 81% (inactive).
In the case of O=C(CSc1nc2ccccc2c(=O)n1-c1ccccc1)N/N=C/c1ccc(Oc2ccc(Cl)cc2)cc1, the growth is reported as 58.9% (inactive).
